Assay results from PubChem BioAssay (EPA / NIEHS).
Calls of active or inactive are those of the source. How the source made its calls: active means hit-call score of the fitted dose curve at least 0.9, where 1 is the maximum; inactive means score below 0.9.

What was measured:
Settings in all cases: mRNA level, 48 h; actives raise or lower the signal
[1] = read-out: ABC Transporter (ABCB1), ABCB1 (gene 5243); test: LTEA_HepaRG_ABCB1: Life Technologies and Expression Analysis (LTEA) Assay for ABC Transporter (ABCB1) using HepaRG (AID 2283460)
Method in brief: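 HepaRG cells exposed in duplicate for 48 h in serum-free induction medium to eight half-log concentrations up to 100 uM in 0.5% DMSO. ABCB1 mRNA quantified by qRT-PCR, normalised to ACTB, GAPDH and POLR2A; fitted bidirectionally versus DMSO.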

[2] = read-out: growth arrest and DNA damage 45 (GADD45B), GADD45B (gene 4616); test: LTEA_HepaRG_GADD45B: Life Technologies and Expression Analysis (LTEA) Assay for growth arrest and DNA damage 45 (GADD45B) using HepaRG (AID 2283461)
Method in brief: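 qRT-PCR read-out (Fluidigm TaqMan, housekeeping-normalized) of mRNA change in human HepaRG cells after 48 h chemical exposure; 8-point curve, top 100 uM, half-log steps, 0.5% DMSO vehicle; gain or loss fitted relative to DMSO baseline.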

[3] = read-out: ABC Transporter (ABCC3), ABCC3 (gene 8714); test: LTEA_HepaRG_ABCC3: Life Technologies and Expression Analysis (LTEA) Assay for ABC Transporter (ABCC3) using HepaRG (AID 2283462)
Method in brief: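 qRT-PCR read-out of ABCC3 transcript, normalized to three housekeeping genes (ACTB, GAPDH, POLR2A), after 48 h chemical exposure of human HepaRG cells. Eight half-log concentrations, highest 100 uM, in 0.5% DMSO; gain or loss fitted relative to DMSO baseline.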

[4] = read-out: ABC Transporter (ABCB11), ABCB11 (gene 8647); test: LTEA_HepaRG_ABCB11: Life Technologies and Expression Analysis (LTEA) Assay for ABC Transporter (ABCB11) using HepaRG (AID 2283463)
Method in brief: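 Differentiated human HepaRG cells in serum-free induction medium, dosed in duplicate for 48 h. Eight-point half-log series from 100 uM in 0.5% DMSO; ABCB11 mRNA by qRT-PCR, normalized to ACTB, GAPDH, POLR2A, fitted bidirectionally versus DMSO.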

[5] = read-out: ABC Transporter (ABCC2), ABCC2 (gene 1244); test: LTEA_HepaRG_ABCC2: Life Technologies and Expression Analysis (LTEA) Assay for ABC Transporter (ABCC2) using HepaRG (AID 2283464)
Method in brief: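 qRT-PCR (TaqMan, Fluidigm array) read-out of ABCC2 mRNA, normalized to three housekeeping genes. Differentiated HepaRG cells were treated 48 h in serum-free induction medium with 8-point half-log series from 100 uM in 0.5% DMSO; curves fitted bidirectionally relative to DMSO.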

[6] = read-out: Broad substrate specificity ATP-binding cassette transporter ABCG2 (Homo sapiens) (UniProt Q9UNQ0); test: LTEA_HepaRG_ABCG2: Life Technologies and Expression Analysis (LTEA) Assay for ABC Transporter (ABCG2) using HepaRG (AID 2283465)
Method in brief: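 Differentiated HepaRG cells were exposed for 48 h in serum-free induction medium to 8 half-log concentrations, top 100 uM, in 0.5% DMSO. ABCG2 mRNA was measured by qRT-PCR, normalized to ACTB, GAPDH and POLR2A, with bidirectional fitting versus DMSO.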

[7] = read-out: ATP-citrate lyase (ACLY), ACLY (gene 47); test: LTEA_HepaRG_ACLY: Life Technologies and Expression Analysis (LTEA) Assay for ATP-citrate lyase (ACLY) using HepaRG (AID 2283466)
Method in brief: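 Differentiated HepaRG cells exposed 48 h in serum-free induction medium to eight half-log concentrations up to 100 uM in 0.5% DMSO, duplicates. Transcript measured by Fluidigm TaqMan qRT-PCR, normalized to ACTB, GAPDH, POLR2A; bidirectional fit versus DMSO.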

[8] = read-out: Peroxisomal acyl-coenzyme A oxidase 1 (ACOX1) gene, ACOX1 (gene 51); test: LTEA_HepaRG_ACOX1: Life Technologies and Expression Analysis (LTEA) Assay for Peroxisomal acyl-coenzyme A oxidase 1 (ACOX1) gene using HepaRG (AID 2283467)
Method in brief: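 HepaRG cells, plated 48 h then switched to serum-free induction medium, were exposed in duplicate for 48 h to 8-point half-log concentrations up to 100 uM in 0.5% DMSO. ACOX1 mRNA was measured by qRT-PCR, normalized to ACTB/GAPDH/POLR2A, and fitted bidirectionally versus DMSO.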

[9] = read-out: Bcl-2 (BAD) gene, BAD (gene 572); test: LTEA_HepaRG_BAD: Life Technologies and Expression Analysis (LTEA) Assay for Bcl-2 (BAD) gene using HepaRG (AID 2283469)
Method in brief: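 Differentiated HepaRG cells were exposed in duplicate in 0.5% DMSO for 48 h to eight-point half-log concentrations up to 100 uM. BAD mRNA was measured by Fluidigm TaqMan qRT-PCR, normalized to ACTB, GAPDH and POLR2A, and fitted bidirectionally against DMSO.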

[10] = read-out: Bcl-2 (BAX) gene, BAX (gene 581); test: LTEA_HepaRG_BAX: Life Technologies and Expression Analysis (LTEA) Assay for Bcl-2 (BAX) gene using HepaRG (AID 2283470)
Method in brief: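 HepaRG (human liver), 48 h exposure, duplicate wells. 8-pt curve, half-log from 100 uM, 0.5% DMSO. BAX transcript by TaqMan qRT-PCR; ACTB/GAPDH/POLR2A normalization; gain or loss vs DMSO baseline.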

[11] = read-out: adenosine kinase (ADK) gene, ADK (gene 132); test: LTEA_HepaRG_ADK: Life Technologies and Expression Analysis (LTEA) Assay for adenosine kinase (ADK) gene using HepaRG (AID 2283471)
Method in brief: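 Read-out is ADK transcript level measured by qRT-PCR and normalised to three housekeeping genes. Cells are human HepaRG, dosed for 48 h at up to 100 uM in 0.5% DMSO. Gain or loss of signal is fitted against DMSO controls.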

[12] = read-out: Alpha-fetoprotein (AFP) gene, AFP (gene 174); test: LTEA_HepaRG_AFP: Life Technologies and Expression Analysis (LTEA) Assay for Alpha-fetoprotein (AFP) gene using HepaRG (AID 2283472)
Method in brief: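 HepaRG, single lot; 48 h post-plating -> serum-free induction medium; cpd 8-pt, 100 uM top, half-log, 0.5% DMSO, duplicate, 48 h. RNA -> qRT-PCR AFP, norm ACTB/GAPDH/POLR2A. Bidirectional fit vs DMSO.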

BCL2L11 (gene 10018) = test: LTEA_HepaRG_BCL2L11: Life Technologies and Expression Analysis (LTEA) Assay for Bcl-2 (BCL2L11) gene using HepaRG (AID 2283473)
Method in brief: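 HepaRG, 48 h exposure, 8-pt half-log series from 100 uM in 0.5% DMSO, duplicates; qRT-PCR (Fluidigm TaqMan) for BCL2L11, housekeeping-normalized; bidirectional curve fit relative to DMSO baseline.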

[13] = read-out: Apolipoprotein A-V (APOA5) gene, APOA5 (gene 116519); test: LTEA_HepaRG_APOA5: Life Technologies and Expression Analysis (LTEA) Assay for Apolipoprotein A-V (APOA5) gene using HepaRG (AID 2283474)
Method in brief: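 HepaRG, 48 h chemical exposure in serum-free induction medium, 8-pt half-log series (top 100 uM), 0.5% DMSO vehicle, duplicates. Readout: APOA5 mRNA by qRT-PCR, housekeeping-normalized; bidirectional fit vs DMSO baseline.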

[14] = read-out: Apoptosis regulator Bcl-2 (Homo sapiens) (UniProt P10415); test: LTEA_HepaRG_BCL2: Life Technologies and Expression Analysis (LTEA) Assay for Bcl-2 gene using HepaRG (AID 2283475)
Method in brief: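 HepaRG, plated 48 h then switched to serum-free induction medium; dosed 48 h, 8 conc. (max 100 uM, half-log steps), duplicate, 0.5% DMSO. Lysis in RLT, RNA isolated, TaqMan qRT-PCR for BCL2; ACTB/GAPDH/POLR2A normalisation; bidirectional fit vs DMSO.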

[15] = read-out: Bcl-2 (BID) gene, BID (gene 637); test: LTEA_HepaRG_BID: Life Technologies and Expression Analysis (LTEA) Assay for Bcl-2 (BID) gene using HepaRG (AID 2283476)
Method in brief: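 Transcript levels of BID, measured by qRT-PCR and normalized to three housekeeping genes, were fitted bidirectionally against DMSO controls. Cells were HepaRG, dosed 48 h at up to 100 uM.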

Caspase-3 (Homo sapiens) = Caspase-3 (Homo sapiens) (UniProt P42574); test: LTEA_HepaRG_CASP3: Life Technologies and Expression Analysis (LTEA) Assay for cysteine-aspartic acid protease (CASP3) using HepaRG (AID 2283477)
Method in brief: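 HepaRG, 48 h exposure, 8 conc. (top 100 uM, half-log steps, duplicate), 0.5% DMSO vehicle; qRT-PCR of CASP3 transcript, housekeeping-normalised (ACTB/GAPDH/POLR2A); bidirectional curve fit vs DMSO baseline.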

[16] = read-out: Cytochrome P450 (CYP24A1), CYP24A1 (gene 1591); test: LTEA_HepaRG_CYP24A1: Life Technologies and Expression Analysis (LTEA) Assay for Cytochrome P450 (CYP24A1) using HepaRG (AID 2283478)
Method in brief: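 qRT-PCR read-out: CYP24A1 transcript levels normalized to three housekeeping genes, bidirectional curve fits against 0.5% DMSO baseline. Human HepaRG cells treated 48 h with chemicals at eight concentrations from 100 uM in half-log steps.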

[17] = read-out: Alkaline Phosphatase, Placental (ALPP) gene, ALPP (gene 250); test: LTEA_HepaRG_ALPP: Life Technologies and Expression Analysis (LTEA) Assay for Alkaline Phosphatase, Placental (ALPP) gene using HepaRG (AID 2283468)
Method in brief: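 qRT-PCR readout of ALPP mRNA (Fluidigm TaqMan), normalized to ACTB/GAPDH/POLR2A, after 48 h chemical exposure of HepaRG cells; 8-point half-log series, top 100 uM, 0.5% DMSO vehicle. Bidirectional curve fit versus DMSO baseline.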

[18] = read-out: Cytochrome P450 (CYP1A2), CYP1A2 (gene 1544); test: LTEA_HepaRG_CYP1A2: Life Technologies and Expression Analysis (LTEA) Assay for Cytochrome P450 (CYP1A2) using HepaRG (AID 2283479)
Method in brief: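 HepaRG, 48 h exposure, top 100 uM, half-log 8-pt, 0.5% DMSO vehicle, duplicates. Readout: TaqMan qRT-PCR of CYP1A2 mRNA, housekeeping-normalized (ACTB/GAPDH/POLR2A). Gain/loss fit relative to DMSO baseline.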

Measured: AC50

Chain of Broad substrate specificity ATP-binding cassette transporter ABCG2 (Homo sapiens) (Q9UNQ0 whole entry, looked up): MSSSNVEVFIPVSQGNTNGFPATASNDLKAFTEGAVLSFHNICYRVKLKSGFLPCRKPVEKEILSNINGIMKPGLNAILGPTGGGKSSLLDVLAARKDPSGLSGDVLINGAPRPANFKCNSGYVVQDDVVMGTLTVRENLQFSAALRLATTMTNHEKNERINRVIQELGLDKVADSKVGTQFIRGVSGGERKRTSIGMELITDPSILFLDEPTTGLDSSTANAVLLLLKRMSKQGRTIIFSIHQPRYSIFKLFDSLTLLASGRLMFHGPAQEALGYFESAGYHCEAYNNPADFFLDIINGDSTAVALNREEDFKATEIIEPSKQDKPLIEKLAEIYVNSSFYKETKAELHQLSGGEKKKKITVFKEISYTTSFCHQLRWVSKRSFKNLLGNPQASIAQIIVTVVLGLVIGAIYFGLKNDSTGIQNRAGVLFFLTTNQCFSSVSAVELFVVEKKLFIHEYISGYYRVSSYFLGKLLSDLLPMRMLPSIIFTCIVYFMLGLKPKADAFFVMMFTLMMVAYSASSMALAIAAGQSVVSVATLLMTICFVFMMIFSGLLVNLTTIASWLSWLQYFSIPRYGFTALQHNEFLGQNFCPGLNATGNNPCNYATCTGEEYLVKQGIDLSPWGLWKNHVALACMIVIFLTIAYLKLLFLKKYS
Chain of Caspase-3 (Homo sapiens) (P42574 whole entry, looked up): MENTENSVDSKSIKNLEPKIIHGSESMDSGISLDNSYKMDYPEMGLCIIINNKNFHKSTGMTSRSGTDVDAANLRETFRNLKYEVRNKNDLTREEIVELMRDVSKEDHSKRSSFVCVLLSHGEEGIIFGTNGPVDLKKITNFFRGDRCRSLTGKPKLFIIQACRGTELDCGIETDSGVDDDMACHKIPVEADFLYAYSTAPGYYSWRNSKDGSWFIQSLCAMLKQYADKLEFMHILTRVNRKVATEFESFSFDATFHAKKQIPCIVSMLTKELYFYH
Chain of Apoptosis regulator Bcl-2 (Homo sapiens) (P10415 whole entry, looked up): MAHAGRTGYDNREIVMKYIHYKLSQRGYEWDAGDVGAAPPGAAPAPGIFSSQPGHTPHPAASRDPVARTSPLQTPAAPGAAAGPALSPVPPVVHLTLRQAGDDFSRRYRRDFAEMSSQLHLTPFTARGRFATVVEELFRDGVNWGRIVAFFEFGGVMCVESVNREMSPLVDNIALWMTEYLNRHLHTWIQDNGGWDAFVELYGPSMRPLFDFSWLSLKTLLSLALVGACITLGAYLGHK

CN(C)[C@@H]1C(=O)C(C(N)=O)=C(O)[C@@]2(O)C(=O)C3=C(O)c4c(O)cccc4[C@@](C)(O)[C@H]3C[C@@H]12
not listed: [17] | [18]
inactive: all other assays above

Cc1ccc(N=C=O)cc1N=C=O
active: [4] 20.2 µM | [7] 12.5 µM | [12] 50 µM | [14] 23.6 µM
not listed: [18]
inactive: all other assays above

N#CC(Br)Br
not listed: [11]
inactive: all other assays above

O=P(OCCCl)(OCCCl)OCCCl
active: [10] 9.92 µM
not listed: [11] | [18]
inactive: all other assays above

CC(O)CCO (centres undefined)
not listed: [12]
inactive: all other assays above

CCCCC(CC)COC(=O)c1ccc(C(=O)OCC(CC)CCCC)c(C(=O)OCC(CC)CCCC)c1 (centres undefined)
not listed: [12] | [18]
inactive: all other assays above

CCNS(=O)(=O)C(F)(F)C(F)(F)C(F)(F)C(F)(F)C(F)(F)C(F)(F)C(F)(F)C(F)(F)F
active: [4] 23.7 µM | [13] 48.2 µM
not listed: [11] | [12]
inactive: all other assays above

CC(C)(C)C(O)(CCc1ccc(Cl)cc1)Cn1cncn1 (centres undefined)
active: [1] 3.45 µM | [7] 6.24 µM | [17] 80.3 µM | [13] 79.4 µM | [14] 79 µM | [18] 2.92 µM
not listed: [12]
inactive: all other assays above

Cc1ccc(N)cc1
not listed: [11] | [12]
inactive: all other assays above

Nc1ccc(Cc2ccc(N)cc2)cc1
active: [18] 31.3 µM
not listed: [11] | [12]
inactive: all other assays above

CN(C)c1ccccc1
not listed: [18]
inactive: all other assays above

COP(=S)(OC)SCN1C(=O)c2ccccc2C1=O
not listed: [11] | [18]
inactive: all other assays above

N#CC(Br)(Br)C(N)=O
not listed: [17]
inactive: all other assays above

C[N+](C)(C)CC1CO1 (centres undefined)
not listed: [11] | [12] | [17]
inactive: all other assays above

OCCCl
not listed: [12] | [17] | [18]
inactive: all other assays above
